Results as given in PubChem BioAssay AID1259415 (National Center for Advancing Translational Sciences (NCATS), 2018).
Out of some 410,000 compounds screened, about 18,000 (4.4%) were called active. Roughly 7% stayed inconclusive and do not appear here. Cut-off read from the data, not from the text of the source: active = activity change below about -60%; inconclusive = no clear call, values can overlap the other calls; inactive = above about -39%. The entries come from a sample that favours actives as a whole.

assay: qHTS Assay for inhibitors of the human cytomegalovirus (HCMV); conditions: HFF cells, HCMV-luciferase reporter, 72 h; at 57.5 µM; active compounds read low
Text: NCGC Assay Overview: Infection with human cytomegalovirus (HCMV) continues to pose significant threats for pregnant women and immunocompromised hosts. HCMV causes serious morbidity and mortality in transplant recipients, and congenital HCMV is the leading infectious cause of mental retardation and deafness in children. In the 1990s, the annual costs associated with the disease burden of congenital CMV were estimated at around $2 billion. A HCMV vaccine is not available yet and HCMV therapies result in intolerable side effects and emergence of drug resistant viruses. […] Towards this goal we have developed and characterized a luciferase HCMV reporter that was initially used in 96 well plates and then optimized to 1536-well plates for utilization in screening of the MLSMR collection, the NGCG diversity collection and the NCGC Pharmaceutical Collection of approved and investigational drugs.
NCGC Assay Protocol Summary:
This is a cell-based assay for HCMV inhibition in HFFs cells. The screening used 2 compound doses and the HCMV-luciferase at MOI of 1 PFU/cell. Cells were treated and infected with HCMV. At 72 h post infection cell lysates were collected and luciferase activity was determined using the Glomax-Multi + Detection System (Promega, Madison, WI). Data were normalized to the controls for basal activity (buffer only) and known HCMV inhibitors Salinmoycin.
1536-well assay protocol for the assay:
(1) Add 3 ul CMV/HFF cell culture. 1000 cells/well in DMEM nirmal media.
(2) Incubate 16 hr at 37C.
(3) Add 23 nl control compound, 10uM of Salinomycin.
(4) Add 23 nl compounds in DMSO solution.
(5) Add 3 ul CMV suspension. Final 1 puf/ul, Virus stock 2000pfu/ul
(6) Incubate 72 hrs at 37C.
(7) Add 4 ul OneGlo Luc Reagent.
(8) Incubate 5 min at room temperature.
% is set by controls: 0 for no effect and ±100 for the full control effect.

| SMILES | activity change, negative = inhibition |
| --- | --- |
| Cc1ccc(NC(=O)CCNC(=O)c2ccc([N+](=O)[O-])cc2)cc1S(=O)(=O)N1CCOCC1 | -102% (active) |
| Cc1ccc(N2CC(C(=O)Nc3ccc(N(C)C)cc3)CC2=O)cc1Cl (stereo not given) | 1.89% (inactive) |
| C/C(=N/NC(=O)CSc1ccccn1)c1ccc([N+](=O)[O-])cc1 | 21.4% (inactive) |
| Cc1ccc(-c2nnc(Nc3ccc(C(=O)N(C)C)cc3)c3ccccc23)cc1S(N)(=O)=O | -17.4% (inactive) |
| CCOc1ccc(C(CC(=O)O)n2cnnn2)cc1OC (stereo not given) | -29.4% (inactive) |
| Cc1ccc(C)c(-n2c(SCC(=O)O)nc3sc4c(c3c2=O)CCCC4)c1 | -26% (inactive) |
| O=C(Nc1cc2c3c(c1)C1CCCC1CN3CC1CCCC21)c1ccc([N+](=O)[O-])cc1 (stereo not given) | -31.6% (inactive) |
| CCn1cc(C(=O)OCC(=O)Nc2cc(C)cc(C)c2)c(=O)c2ccc(C)nc21 | -39.2% (inactive) |
| CC=C(C)C(=O)OC1CCN2CC=C(COC(=O)C(O)(C(C)OC)C(C)(C)O)C12 (stereo not given) | -28.3% (inactive) |
| O=C(NNS(=O)(=O)c1ccc(Cl)cc1)C1CCN(Cc2ccccc2)CC1 | 14.7% (inactive) |
| CCCCNc1ccc(-c2nc(-c3ccncc3)no2)cc1[N+](=O)[O-] | 14.6% (inactive) |
| CC(Nc1ccccc1)c1cccnc1 (stereo not given) | 4.97% (inactive) |
| COc1ccc(NC(=O)Nc2ccc3nsnc3c2)cc1 | -62.9% (active) |
| CCOC(=O)c1c(-c2cccc(N)c2)cn2ccccc12 | 17.2% (inactive) |
| COc1ccc(Cl)cc1N(C)C(=O)c1cc2c(=O)oc3ccc(C)cc3c2s1 | -13.9% (inactive) |
| O=C(CSc1nc2c(c(=O)[nH]1)CN(Cc1ccc3c(c1)OCO3)CC2)Nc1cc(F)ccc1F | -1.41% (inactive) |
| Cc1ccc(Nc2nc(CSc3nnc(-c4ccncc4)n3-c3ccccc3C)cs2)cc1 | -86.5% (active) |
| CC1=C(c2ccc(C)c(C)c2)S(=O)(=O)NC1=NCc1ccccc1Cl | -23% (inactive) |
| OCCC1CN(Cc2ccc3nsnc3c2)CCN1C1CCCCC1 (stereo not given) | 11.1% (inactive) |
| O=C(CC1N=C2c3ccccc3N=C(SCc3ccc(F)cc3)N2C1=O)NCc1cccs1 (stereo not given) | 30.3% (inactive) |
| COc1ccc(CCNC(=O)CCc2cn(C)c3ccccc23)c(OC)c1 | -11% (inactive) |
| COc1ccc(NC(=O)c2sc(=O)n(Cc3ccc(S(=O)(=O)N(C)C)cc3)c2C)cc1 | -0.573% (inactive) |
| N/C(=N\OC(=O)CCc1ccccc1)c1ccc(Cl)cc1 | 10.6% (inactive) |

| SMILES | activity change, negative = inhibition |
| --- | --- |
| O=C(c1ccc2c(c1)N(Cc1ccccc1F)C(=O)c1ccccc1S2(=O)=O)N1CCOCC1 | 5.01% (inactive) |
| CC[C@H](C)[C@H]1CNC(=O)C(=O)N1CC1CCN(CCc2ccc(OC)c(OC)c2)CC1 | 15.6% (inactive) |
| CCC/C(=N\O)c1c[nH]c2ccccc12 | 26.6% (inactive) |
| Nc1[nH]c(=S)nc2nc(-c3ccccc3)c(-c3ccccc3)nc12 | -3.08% (inactive) |
| O=C(c1ccc(Br)cc1)N(Cc1cccs1)c1ccc(F)cc1 | -5.5% (inactive) |
| CCCNC(=O)c1ccc(N2CCC3(CC2)CC(c2ccc(Cl)cc2)=NO3)c([N+](=O)[O-])c1 | -72.5% (active) |
| CCOc1ccccc1C(=O)NCc1ccc2c(c1)CCN2C(=O)c1ccc(F)cc1 | -15.6% (inactive) |
| COc1cccc(OCCOc2cccc(/C=N/n3cnnc3)c2)c1 | 27% (inactive) |
| COc1ccccc1C(=O)OCc1cc(=O)n2nc(-c3cccs3)sc2n1 | 7.8% (inactive) |
| COc1cccc(NC(=S)NC(=O)c2c(Cl)c(C)nn2C)c1 | 12.6% (inactive) |
| CCOC(=O)C1CCN(C(=O)CSc2c3c(nc4ccc(Cl)cc24)CCCC3)CC1 | 92.3% (inactive) |
| Cc1cccc(NC(=O)CSc2ncc(-c3ccccc3)[nH]2)c1C | 45.4% (inactive) |
| NS(=O)(=O)c1ccc(N=Nc2c(O)[nH]c3ccc(Br)cc23)cc1 | -60.1% (active) |
| Cc1nnc(NCc2ccccc2)c2c1nnn2Cc1ccc(F)cc1 | -5.95% (inactive) |
| O=C(NCCN1CCN(C(=O)c2cccc([N+](=O)[O-])c2)CC1)C(=O)NCc1ccc(Cl)cc1 | 27.7% (inactive) |
| O=C(CSc1nnc(SCc2ccc(Cl)cc2)s1)N/N=C/c1ccccc1Cl | 13.9% (inactive) |
| Cc1ccc(C(=O)Nc2ccccc2F)cc1S(=O)(=O)N1CCOCC1 | 31.5% (inactive) |
| CCOC(=O)C1CCN(Cc2nnc(-c3cccc(Br)c3)o2)CC1 | -20.4% (inactive) |
| O=C(NN=Cc1ccccc1O)NN=Cc1ccccc1O | -96.4% (active) |
| OC[C@@H]1CN(Cc2ccncc2)C[C@H](n2cnc3c(N4CCN(c5ccccc5)CC4)ncnc32)O1 | -88% (active) |
| CC1=CC(C)(C)NC(=S)N1NC(=O)c1ccccc1Cl | 38.2% (inactive) |
| CN1C(=O)CC[C@@H](S(=O)(=O)c2ccccc2)[C@@H]1c1ccccc1 | 9.42% (inactive) |
